Data as given in PubChem BioAssay (Tox21).
Records with an inconclusive call do not appear. Active and inactive are the calls of the source. Calls follow the shape of the dose curve; as a rule, active = well fitted curve in the direction sought with a large enough effect in the repeat runs; inconclusive = weak or mixed curves; inactive = no such curve, though single readings can be large; an effect the other way counts as inactive or inconclusive.

Columns and labels:
[1] = qHTS RealTime-Glo MT Cell Viability Assay in HEK293 cells - 0 hour (AID 1224880); also: top concentration of the series differs between compounds; nearly all actives have a fitted effect of over 45% in size
Outline: (§1)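 qHTS format; HEK293 cells with NanoLuc/prosubstrate reagent, 37 C/5% CO2 for 5 h pre-dosing; compounds 23 nL in DMSO; luminescence at each time point reflects viable cells.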

[2] = A CellTox Green Cytotoxicity Assay to monitor cytotoxicity in HEK293 cells - 32 hour (AID 1224881); also: nearly all actives have a fitted effect of over 40% in size
Outline: (§2)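 Each value comes from one timepoint of a single continuous run in which HEK293 cells with CellTox Green were exposed to compound for up to 40 h at 37 C, dye fluorescence rising with cell death.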

[3] = A CellTox Green Cytotoxicity Assay to monitor cytotoxicity in HepG2 cells - 0 hour (AID 1224882); also: nearly all actives have a fitted effect of over 35% in size
Outline: (§3)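 Continuous culture of HepG2 cells with a membrane-impermeant DNA dye; rising fluorescence marks dead cells. Compound exposure lasted up to 40 h at 37 C, with reads every 8 h from 0 h.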

[4] = A CellTox Green Cytotoxicity Assay to monitor cytotoxicity in HepG2 cells - 32 hour (AID 1224883); also: nearly all actives have a fitted effect of over 50% in size
Outline: as §3

[5] = A CellTox Green Cytotoxicity Assay to monitor cytotoxicity in HEK293 cells - 8 hour (AID 1224884); also: nearly all actives have a fitted effect of over 35% in size
Outline: as §2

[6] = qHTS RealTime-Glo MT Cell Viability Assay in HepG2 cells - 16 hour (AID 1224885); also: nearly all actives have a fitted effect of over 50% in size
Outline: (§4)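 Viability was tracked continuously by NanoLuc luminescence from prosubstrate reduced by living HepG2 cells, at successive time points over 40 h of compound exposure. Cells with reagent were preincubated 5 h at 37 °C before compound addition.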

[7] = qHTS RealTime-Glo MT Cell Viability Assay in HEK293 cells - 24 hour (AID 1224886); also: top concentration of the series differs between compounds; nearly all actives have a fitted effect of over 50% in size
Outline: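 Viability tracked continuously by luminescence as live cells reduce a prosubstrate for NanoLuc; HEK293 cells preincubated 5 h, compound-treated at 37 C, and read at 0, 8, 16, 24, 32 and 40 h.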

[8] = qHTS RealTime-Glo MT Cell Viability Assay in HEK293 cells - 8 hour (AID 1224887); also: top concentration of the series differs between compounds; nearly all actives have a fitted effect of over 50% in size
Outline: as §1

[9] = A CellTox Green Cytotoxicity Assay to monitor cytotoxicity in HEK293 cells - 16 hour (AID 1224888); also: nearly all actives have a fitted effect of over 35% in size
Outline: as §2

[10] = qHTS RealTime-Glo MT Cell Viability Assay in HepG2 cells - 0 hour (AID 1224889); also: nearly all actives have a fitted effect of over 50% in size
Outline: as §4

Measured: Potency

Cc1cccc(C)c1NC(=O)c1cc(S(N)(=O)=O)c(Cl)cc1O
inactive: [1] | [2] | [3] | [4] | [5] | [6] | [7] | [8] | [9] | [10]

COc1cc(OC)c2ccc(=O)oc2c1
inactive: [1] | [2] | [3] | [4] | [5] | [6] | [7] | [8] | [9]

COc1cc(NS(=O)(=O)c2ccc(N)cc2)nc(C)n1
inactive: [1] | [2] | [3] | [4] | [5] | [6] | [7] | [8] | [9] | [10]

CCN(Cc1cccc(S(=O)(=O)O)c1)c1ccc(C(=C2C=CC(=[N+](CC)Cc3cccc(S(=O)(=O)O)c3)C=C2)c2ccccc2S(=O)(=O)[O-])cc1
inactive: [1] | [2] | [3] | [4] | [5] | [6] | [7] | [8] | [9] | [10]

CC12CC3CC(C)(C1)CC(N)(C3)C2
inactive: [1] | [2] | [3] | [4] | [5] | [6] | [7] | [8] | [9] | [10]

C[C@H](CS)C(=O)N1CCC[C@H]1C(=O)O
inactive: [1] | [2] | [3] | [4] | [5] | [6] | [7] | [8] | [9] | [10]

CC(C)(C)C(O)/C=C/c1ccc2c(c1)OCO2 (stereo unspecified)
inactive: [1] | [2] | [3] | [4] | [5] | [6] | [7] | [8] | [9] | [10]

CCCCOCCOC(=O)c1cccnc1
inactive: [1] | [2] | [3] | [4] | [5] | [6] | [7] | [8] | [9]

CC1CCCO1 (stereo unspecified)
inactive: [1] | [2] | [3] | [4] | [5] | [6] | [7] | [8] | [9] | [10]

O=C1OC[C@H](Cc2cccc(O)c2)[C@H]1Cc1cccc(O)c1
inactive: [1] | [2] | [3] | [4] | [5] | [6] | [7] | [8] | [9]

O=C1NC(=O)c2cccc3cccc1c23
inactive: [1] | [2] | [3] | [4] | [5] | [6] | [7] | [8] | [9]

Cc1oc(=O)oc1COC(=O)[C@@H]1N2C(=O)[C@@H](NC(=O)[C@H](N)c3ccccc3)[C@H]2SC1(C)C
inactive: [1] | [2] | [3] | [4] | [5] | [6] | [7] | [8] | [9] | [10]

CCCC(=O)OC(=O)CCC
inactive: [1] | [2] | [3] | [4] | [5] | [6] | [7] | [8] | [9] | [10]

O=CNNC=O
inactive: [1] | [2] | [3] | [4] | [5] | [6] | [7] | [8] | [9]

Nc1ccc(S(=O)(=O)NCc2ccccc2)cc1
inactive: [1] | [2] | [3] | [4] | [5] | [6] | [7] | [8] | [9] | [10]

CCOC(=O)Oc1ccc(CCNC(=O)[C@H](CCSC)NC(C)=O)cc1OC(=O)OCC
inactive: [1] | [2] | [3] | [4] | [5] | [6] | [7] | [8] | [9]

CC(=O)OCC1=C(C(=O)O)N2C(=O)[C@@H](NC(=O)CSc3ccncc3)[C@H]2SC1
inactive: [1] | [2] | [3] | [4] | [5] | [6] | [7] | [8] | [9] | [10]

C=C(C)c1ccccc1
inactive: [1] | [2] | [3] | [4] | [5] | [6] | [7] | [8] | [9]

Nc1ccc(NC(=O)c2ccc(N)cc2)cc1
inactive: [1] | [2] | [3] | [4] | [5] | [6] | [7] | [8] | [9] | [10]

CCCCC[C@H](O)/C=C/[C@H]1[C@H](O)CC(=O)[C@@H]1C/C=C\CCCC(=O)O
inactive: [1] | [2] | [3] | [4] | [5] | [6] | [7] | [8] | [9] | [10]

CCc1ccc(C)cc1
inactive: [1] | [2] | [3] | [4] | [5] | [6] | [7] | [8] | [9]

COc1ccc(CCN(C)CCCN2CCc3cc(OC)c(OC)cc3CC2=O)cc1OC
inactive: [1] | [2] | [3] | [4] | [5] | [6] | [7] | [8] | [9]

CCOCCC(=O)OCC
inactive: [1] | [2] | [3] | [4] | [5] | [6] | [7] | [8] | [9] | [10]
